The values below come from PubChem BioAssay AID430 (Sanford-Burnham Center for Chemical Genomics, 2006).

In all, about 63,000 compounds went through this assay and about 1,100 (1.7%) were called active. This is one part of a sample in which actives are shown more often than they occur. Cut-off read from the data, not from the text of the source: active = cytotoxicity above about 50%; inactive = the rest. Entries with a potency or affinity are not part of this list.

This assay is described as follows: HPDE-C7 pancreatic duct cell viability loss – fluorescence, HTS (AID 430).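 Note: cells exposed to compound for 48 hours before viability readout; 0% = vehicle and 100% = reference cytotoxic drug.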 The conditions noted are these: HPDE-C7 pancreatic duct cells viability, at 10 µM, hits give high values.
`COc1ccc(NC(=O)C2CC(c3ccc(OC)c(OC)c3)=NO2)cc1OC` (stereo unspecified): the cytotoxicity was -6.6% (inactive).

On to `CN(C)c1ccc(C(=S)N2CCOCC2)cc1Br`, for which the cytotoxicity is -13.8% (inactive).

Turning to `O=C(Nc1ccc2c(c1)OCO2)C1CC(c2ccccc2Cl)=NO1` (stereo unspecified), the cytotoxicity was 5.2% (inactive).

On to `CCOc1ccc(Nc2cc(C)nc(-n3nc(C)cc3C)n2)cc1`, for which the cytotoxicity was 49.1% (inactive).

For `O=C(Nc1ccc(CN2CCCCC2)cc1)c1ccc(Br)o1`, the cytotoxicity is -14.9% (inactive).

Regarding `COc1ccccc1C(=O)N1CCN(c2cccc(Cl)c2)CC1`, the cytotoxicity is -13% (inactive).

As to `O=c1[nH]c(NCCCO)nc2c1C1(CCCC1)Cc1ccccc1-2`, the cytotoxicity was 23.9% (inactive).

Take `Cc1ccc2nc3ccc(N4CCCC4)nn3c(=O)c2c1`: the cytotoxicity is 4.6% (inactive).

With `Cc1ccc(S(=O)(=O)c2c(C)nn(C(C)(C)C)c2OC(=O)c2ccco2)cc1`, the cytotoxicity was 14.5% (inactive).

As to `CCOC(=O)N1CCN(C(=O)CCc2c(C)nc3c(c(C)nn3-c3ccc(C)c(C)c3)c2C)CC1`, the cytotoxicity was -7.7% (inactive).

As for `O=C(CSc1ncnc2sc3c(c12)CCCCC3)NCc1ccco1`, the cytotoxicity is -22.5% (inactive).

For the molecule `COc1ccc(C)cc1NC(=O)C1CCCN(S(=O)(=O)c2cnc[nH]2)C1` (stereo unspecified), the cytotoxicity is 11.5% (inactive).

For the molecule `CCOCC(=O)Nc1ccc(S(=O)(=O)NCCc2ccccc2)cc1`, the cytotoxicity is 4.2% (inactive).

In the case of `Cc1cccc(CN2CCN(c3ccccn3)CC2)c1`, the cytotoxicity was -18.2% (inactive).

Turning to `COc1ccccc1Nc1nc(C2(C)CCC(=O)O2)cs1` (stereo unspecified), the cytotoxicity was 6.8% (inactive).

`COc1cccc(Oc2cn[nH]c2-c2ccc(O)cc2O)c1`: the cytotoxicity is 36% (inactive).

As to `CSc1nc2nc(C)cc(-c3ccccc3)n2n1`, the cytotoxicity is -10.4% (inactive).

As to `O=C(CSc1nnc(-c2c[nH]c3ccccc23)o1)N(Cc1ccccc1)c1ccc(F)cc1`, the cytotoxicity was 53.6% (active).

For `COc1ccc(-c2ccc(SCC(=O)NCc3ccco3)nn2)cc1OC`, the cytotoxicity is 7.2% (inactive).

For `CC(=O)c1c(C)[nH]c(C(=O)OCC(=O)Nc2cc(C)on2)c1C`, the cytotoxicity was 7.8% (inactive).

For `C=CCn1c2ccccc2c2nnc(SCN3C(=O)c4ccccc4C3=O)nc21`, the cytotoxicity was 21.1% (inactive).

On to `Cc1ccc2c(c1)c1c(n2CC(O)Cn2nc(C)c(Br)c2C)C(=O)CCC1` (stereo unspecified), for which the cytotoxicity is -7.3% (inactive).

With `COc1ccc(CNC(=O)C2CC(c3ccc(OC)cc3)=NO2)cc1` (stereo unspecified), the cytotoxicity was 17.5% (inactive).

For the molecule `CCNc1sc(C(=O)c2cccs2)c(N)c1-c1nc2ccccc2s1`, the cytotoxicity was 73.7% (active).

Turning to `CN1CCN(Cc2c(O)ccc3c(=O)c(Oc4ccccc4Cl)c(C(F)(F)F)oc23)CC1`, the cytotoxicity is -17% (inactive).

As for `OCCOCCN1CCN(C(c2ccccc2)c2ccc(Cl)cc2)CC1` (stereo unspecified), the cytotoxicity was 50.4% (active).

`CCOc1ccc2[nH]c(=O)c(CN(Cc3cccs3)C(CC)c3nnnn3C(C)(C)CC)cc2c1` (stereo unspecified): the cytotoxicity is 59% (active).

On to `COc1ccc(Cl)cc1C(=O)N1CCN=C1SC`, for which the cytotoxicity was -11.2% (inactive).

`CCN(CCN(C)C)C(=O)Cn1ncc2c1-c1cc(C)ccc1OC2`: the cytotoxicity was -7.1% (inactive).

For `COc1ccccc1C1CC(=O)Nc2cc3c(cc21)OCCO3` (stereo unspecified), the cytotoxicity was 54.4% (active).

Turning to `Cc1c(Cl)cccc1Nc1ccccc1C(=O)O`, the cytotoxicity is -3.4% (inactive).

Consider `COC(=O)C1C(c2ccccc2)C(C(=O)N2CCOCC2)C1c1ccccc1` (stereo unspecified), for which the cytotoxicity was -2.2% (inactive).

For `O=C(Nc1ccccc1N1CCN(C(=O)c2ccc(Cl)cc2)CC1)c1cc2ccccc2o1`, the cytotoxicity was -2.7% (inactive).

Turning to `COc1ccc(-n2nc(C(=O)N3CCC(C#N)CC3)c3c4ccccc4n(C)c3c2=O)cc1`, the cytotoxicity was -4.7% (inactive).

With `COc1ccc2[nH]c(=O)c(CN(Cc3nnnn3Cc3ccco3)C3CCCCC3)cc2c1`, the cytotoxicity was 24.6% (inactive).

Take `CCOCCOC(=O)C1=C(C)N(C)C(=O)NC1c1ccccc1Cl` (stereo unspecified): the cytotoxicity was -0.5% (inactive).

Regarding `Cc1[nH]c2ccc(-c3nnc(SCC(=O)c4ccccc4F)o3)cc2c1C`, the cytotoxicity is 66.4% (active).

Consider `CCc1ccccc1NC(=O)C(CC)Sc1nc2cc3c(cc2c(=O)n1Cc1ccco1)OCO3` (stereo unspecified), for which the cytotoxicity was 2.1% (inactive).

In the case of `CN1C(=O)c2cccc(NC(=O)Cc3ccccc3)c2C1=O`, the cytotoxicity was -1.7% (inactive).

On to `O=C1CC(C(F)(F)C(F)(F)C(F)(F)C(F)F)=Nc2ccccc2N1`, for which the cytotoxicity is -21.9% (inactive).

`Cc1cc2n(n1)C(c1ccc(O)cc1)Nc1ccccc1-2` (stereo unspecified): the cytotoxicity is 7.9% (inactive).

With `COc1cccc(OC)c1-c1nn2c(-c3ccccc3Cl)nnc2s1`, the cytotoxicity was 19.8% (inactive).

Take `CCc1nnc(NC(=O)CSc2nnc(-c3ccccc3O)n2-c2ccc(C)cc2C)s1`: the cytotoxicity is 73.5% (active).

Consider `COc1ccc(S(=O)(=O)NCCc2csc(C)n2)cc1C`, for which the cytotoxicity is 0.1% (inactive).

On to `COc1ccc(C(=O)n2cnc(N)n2)cc1`, for which the cytotoxicity is 2.7% (inactive).

On to `O=C(CN1C(=O)C2C3C=CC(C3)C2C1=O)NCCN1CCCc2ccccc21` (stereo unspecified), for which the cytotoxicity is -7.4% (inactive).

With `N#Cc1cn(Cc2cccc(Cl)c2)c2ccccc12`, the cytotoxicity was 56.1% (active).

As to `CCOC(=O)c1c(-c2cccs2)csc1NC(=O)CN1CC(C)OC(C)C1` (stereo unspecified), the cytotoxicity is 61.1% (active).

In the case of `Fc1ccc2[nH]c3c(N4CCN(Cc5ccc6c(c5)OCO6)CC4)ncnc3c2c1`, the cytotoxicity was 89.3% (active).

As to `COc1ccc(NC(=O)N2CCCC2)cc1OC`, the cytotoxicity was -16.9% (inactive).

With `CCOCCCNC(=O)C(Cc1ccccc1)NC(=O)c1ccco1` (stereo unspecified), the cytotoxicity was -8.1% (inactive).

As to `O=C(Nc1ccc(N2CCN(c3ccc(O)cc3)CC2)cc1)Oc1ccccc1`, the cytotoxicity was 50.7% (active).

For `CCOC(=O)Cn1nnnc1C(CC)N(Cc1cccs1)Cc1cc2cc(C)ccc2[nH]c1=O` (stereo unspecified), the cytotoxicity was 7.5% (inactive).

As to `CCOc1cc(C(=O)Nc2nnc(C)s2)cc(OCC)c1OCC`, the cytotoxicity was -7.4% (inactive).

As to `CCOc1ccc2nc(C)cc(C(=O)O)c2c1`, the cytotoxicity is 33.6% (inactive).

For the molecule `CCC(=O)Oc1ccc(-c2nc(-c3cccnc3)no2)cc1`, the cytotoxicity was -4.4% (inactive).

For `CCN(CC)S(=O)(=O)c1ccc2c(c1)nc(SCC(=O)NC1CC1)n2-c1ccccc1OC`, the cytotoxicity is 3.8% (inactive).

Regarding `CCOCCN1CCN(c2c(C)c(C)nc3cc(-c4cc(OC)cc(OC)c4)nn23)CC1`, the cytotoxicity is 21.4% (inactive).

On to `CCc1[nH]nc2c1C(c1cccc(OC(=O)N3CCOCC3)c1)C(C#N)=C(N)O2` (stereo unspecified), for which the cytotoxicity was -34.3% (inactive).

With `COc1cccc(-c2nc(N3CCCCC3C)c3ccccc3n2)c1O` (stereo unspecified), the cytotoxicity was 53% (active).

With `Cc1cc(C)nc(SCc2nnc(SCc3ccccc3Cl)o2)n1`, the cytotoxicity was -4.7% (inactive).
